Sampled rows, rich in hits. Any-hit rate of the full collection: about 7.3%.
HCV inh: qHTS Assay for Inhibitors of Hepatitis C Virus (HCV); Huh7.5.1 HCVcc-Cre infection, luciferase reporter, 44 h; Potency, µM (doses to about 41.8 µM), for the others: at the top dose activity change, negative = inhibition, hits mostly inhibitors; 3.4% of 340,000 active; AID 651820, 2012; active = well fitted inhibition curve with a large enough effect; inconclusive = small, poorly fitted or top-dose-only effect, or another doubt; inactive = no such curve, though single readings can be large or run the other way; also: potency is read from the fitted curve at half-maximal effect
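Infectious HCV cell culture screen: compound-treated cells (1,000/well, pre-plated 4 h) are infected with HCVcc-Cre at roughly 0.5 moi and grown 44 h. Infection is quantified by luciferase signal after 15 min substrate incubation at room temperature.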
Vaccinia mCherry: qHTS for Stage-Specific Inhibitors of Vaccinia Orthopoxvirus: mCherry Reporter Primary qHTS | Vaccinia virus mCherry reporter infection, fluorescence | Potency, µM (top dose mostly 36.5 µM), for inactives: at the top dose activity change, negative = inhibition, usual class: inhibitors | 0.63% of 310,000 active; calls by dose curve; tested in A549 cells; also: potency is read from the fitted curve at half-maximal effect; nearly all actives have a fitted effect of over 35% in size
FMDV inh: High Throughput Screening for Foot and Mouth Disease Virus Antivirals | 1.2% of 410,000 active | AID 1159524, 2015 | FMDV antiviral cell-based qHTS | Potency, µM (highest dose often 57.9 µM), without a hit: at the highest dose activity change, negative = inhibition, most hits filed as inhibitors; calls by dose curve; tested in HEK293T cells; also: read-out not given here; potency is read from the fitted curve at half-maximal effect; nearly all actives have a fitted effect of over 45% in size
Vaccinia Venus: qHTS for Stage-Specific Inhibitors of Vaccinia Orthopoxvirus: Venus Reporter Primary qHTS. 0.46% of 330,000 active. AID 720580, 2013. Potency, µM (highest dose often 36.5 µM), without a hit: at the highest dose activity change, negative = inhibition, actives largely listed as inhibitors. Vaccinia virus Venus reporter expression, fluorescence; calls by dose curve; tested in A549 cells; also: potency is read from the fitted curve at half-maximal effect; nearly all actives have a fitted effect of over 30% in size
HCMV inh: qHTS Assay for inhibitors of the human cytomegalovirus (HCMV) | HFF cells, HCMV-luciferase reporter, 72 h; stronger effect = lower value | activity change, negative = inhibition, % at 57.5 µM | 4.5% of 410,000 active | AID 1259415, 2018; in the data active = activity change below about -60%; inconclusive = no clear call, values can overlap the other calls; inactive = above about -39%
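Cell-based, HFFs, 1000 cells/well, 16 h 37C; cpds in DMSO + HCMV-luc, MOI 1 PFU/cell; 72 h 37C; OneGlo luminescence after 5 min RT; norm. to buffer vs Salinomycin 10uM.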
The depositor's hits bear a star; i = inactive; u = inconclusive; x = no result given; + = active, no number; ! = a repeat was not active; [ ] = dose if it differs, or a comment. % is scaled to controls: 0 for no effect and ±100 for the full control effect.

SMILES | HCV inh | Vaccinia mCherry | FMDV inh | Vaccinia Venus | HCMV inh
Cc1ccc(S(=O)(=O)N(C)c2c(C)ccc(S(=O)(=O)N3CCN(C=O)CC3)c2C)cc1 | -6% | -5% | -4% | -16% | -90*
COc1cc(/C=N/NC(=O)c2ccc(COc3cc(C)ccc3C(C)C)cc2)cc(OC)c1O | u | -14% | u | -7% | -88*
O=C(CCCN1C(=O)/C(=C/c2ccccc2Cl)SC1=S)NNC(=O)c1ccc(Cl)cc1 | -12% | -7% | 7.9µM* | -14% | -75*
CCC(=O)NC1=C(Cl)C(=O)C(NC(=O)CC)=C(Cl)C1=O | u | -9% | u | u | -94*
CC(C)(C)C1=CC(O)(c2ccccc2)C=C(C(C)(C)C)C1=O | u | x | u | x | -60*
COc1ccc(-n2cc(C(=O)N(CCN(C)C)Cc3ccccc3)c3ccccc3c2=O)cc1 | x | -13% | -21% | -14% | -21
c1ccc(N2CCN(c3ncnc4c3nc3n4CCCC3)CC2)cc1 | x | -29% | 14µM* | u | -68*
Cc1ccc(NC(=O)c2cccc(S(=O)(=O)N3CCN(c4ccccc4)CC3)c2)nc1 | 13µM* | -28% | -25% | -11% | -85*
COc1ccc(-n2c(O)c(/C=N/Nc3nc(C)cc(C)n3)c3ccccc3c2=O)cc1OC | 2.8µM* | u | -14% | u | -94*
FC(F)(F)c1nnc2c(Sc3ccccn3)nc3ccccc3n12 | u | x | 6% | x | -3
CC(=O)Nc1ccc(NC(=O)c2cc(-c3cc(C)cc(C)c3O)n[nH]2)cc1 | 8.9µM* | x | -30% | x | u
COc1cc2c(cc1OC)C(COc1ccc(F)cc1)N(C(=O)c1cccc(F)c1)CC2 (configuration not stated) | x | -3% | -19% | -11% | -18
COC(=O)[C@@H]1CCCN1Cc1ccc2c(c1)CN(Cc1cccn1-c1ncccn1)CCO2 | x | -9% | u | -3% | x
C[n+]1c2ccccc2nc2ccc(NCCO)cc21 | 14µM* | 262% | u | 391% | -81*
Cn1c(=O)c([N+](=O)[O-])c(Cl)c2ccccc21 | 7.9µM* | -14% | 14µM* | -4% | -71*
COc1ccc(-c2cn[nH]c2-c2ccc(OCC(=O)NN)cc2O)cc1OC | 13% | -20% | 10% | -7% | 55
CCN(c1ccccc1)S(=O)(=O)c1ccc(Cl)c(NC(=O)CSc2ncn[nH]2)c1 | u | i | 0% | -13% | -101*
COc1ccccc1S(=O)(=O)N1CCN(c2nc(-c3cccs3)nc3ccccc23)CC1 | x | i | x | -10% | x
Cc1ccccc1Nc1c(-c2ccco2)nc2c(C)cccn12 | x | -4% | -14% | -13% | -36
O=C(CSc1nc(-c2cccs2)nc2cc(=O)[nH]n12)Nc1cccc(C(F)(F)F)c1 | x | 1% | -15% | -7% | -6
Cc1oc(-c2ccc(C(=O)NCc3ccc(Cl)cc3)cc2)nc1CS(=O)(=O)c1ccccc1 | x | -5% | -26% | -29% | -69*
CN(c1cccc(Cl)c1)S(=O)(=O)c1cccc(C(=O)Nc2nc3ccccc3[nH]2)c1 | u | u | 13µM* | 11µM* | -99*
CN(c1ccccc1)S(=O)(=O)c1ccccc1Br | u | -14% | -12% | -2% | -81*
COc1ccc2cc(CNC3CCS(=O)(=O)C3)c(-c3ccc(OC)c(OC)c3)nc2c1 (configuration not stated) | x | -8% | -15% | 5% | x
C[C@H]1C(O)[C@@]23CCC4C5(C=[N+](CCO)C[C@]4(C)CCC5)C2C[C@@H]1C3 (some centres not stated) | x | x | 0% | x | x
SMILES | HCV inh | Vaccinia mCherry | FMDV inh | Vaccinia Venus | HCMV inh
COC(=O)C(O)(c1ccccc1)C(Nc1ccc(OC)cc1)c1ccc(Br)cc1 (configuration not stated) | x | x | x | x | -5
CCN1CCN(c2cc(C)c3cc(NC(=O)c4cccc(Cl)c4)ccc3n2)CC1 | x | -13%[7.34 µM] | 14% | -6%[7.34 µM] | 7
Cn1c(C(=O)NCc2cccc(F)c2)cc2cc(S(=O)(=O)N3CCCCC3)ccc21 | x | -7% | -27% | -27% | -28
O=c1c2ccccc2nc(-c2ccccc2)n1-c1ccccc1 | -8% | x | -24% | x | -5
COc1ccccc1C(=O)NNC(=O)c1cccc(O)c1 | 15% | x | 6% | x | 113
O=c1cnc2cnc(N3CCNCC3)nc2n1C1CC1 | x | x | -17% | x | x
C[N+]1(CC(=O)c2ccc(-c3ccccc3)cc2)CCOCC1 | x | i | x | -11% | x
CCCn1c2ccccc2c2cnn(CC(=O)N3CCC(C)CC3)c(=O)c21 | x | i | -13% | -8% | u
O=C(c1cnccn1)N1CCC2(CC1)CCN(c1ncccn1)CC2 | x | x | -13% | x | x
O=C(CSc1nc2ncccc2[nH]1)Nc1ccc2c(c1)OCO2 | -3% | i | 18% | -8% | 17
Cc1cccc(CNC(=O)c2cccc(NC(=O)N3CCSc4ncccc43)c2)c1 | x | -7% | 0% | -10% | +
O=C(O)c1ccc(NC2=C(Cl)C(=O)c3ccccc3C2=O)cc1 | u | x | 25µM* | x | u
Cc1ccc(Cn2c(CNS(=O)(=O)c3ccc(Cl)s3)nc3cccnc32)cc1 | x | -2% | 70% | -15% | -20
CCC(C(=O)NCCc1ccc(SC)cc1)n1nc(C)c2c(C)n(-c3ccc(C)cc3)nc2c1=O (configuration not stated) | x | -21% | u | u | -80*
Cc1ccc(Sc2ccc(N3CCC(C(=O)Nc4ccc(Cl)cc4)CC3)nn2)cc1 | x | 6% | -9% | -13% | -4
Cc1c(O)ccc2c1OC(C)(C)CC2 | x | -21% | x | -11% | x
Cc1cc(C)nc(/N=C(\N)Nc2ccc(C(C)C)cc2)n1 | 11µM* | -16%[7.34 µM] | 14µM* | -17%[7.34 µM] | -63*
O=C(CCn1c(=O)c2cccn2c2cccnc21)N1CCN(c2ccccc2)CC1 | x | -9% | -15% | -1% | -19
O=C1CCCN1CCCNCCCn1cnc2c(OCc3ccccc3)ncnc21 | -3%[8.37 µM] | i | u | -12% | 6
O=C(Cn1ncc2c3ccccc3n(Cc3ccccc3)c2c1=O)NCCc1ccc(Cl)cc1 | x | u | -25% | u | -69*
COc1cccc(NC(=O)c2cnn(-c3ccccc3)c2-n2cccc2)c1 | x | -7% | -26% | -11% | -63*
O=C(Nc1cccc2ncccc12)c1cc([N+](=O)[O-])ccc1Cl | 8.9µM* | -14% | u | -12% | -88*
Cc1cc(Cc2ccc(N)c(C)c2)ccc1N | -8% | u | -3% | -5% | 40
O=C(Nc1ccc2nc(-c3cccnc3)[nH]c2c1)c1ccco1 | -19% | 25% | -14% | 15% | -67*
Cc1cccc(OCCC(=O)Nc2ccc(C)c(S(=O)(=O)N3CCCCC3)c2)c1 | 3.2µM* | u | -9% | u | -64*
COc1ccc(C2(C(=O)NCC3Cc4cccc(-c5cccnc5)c4O3)CCCC2)cc1 (configuration not stated) | x | -19% | -14% | -12% | x
Nc1nc2nc[nH]c2c(=O)[nH]1 | 5µM* | i | -19% | -15% | x
O=C(NCCN1CCOCC1)c1ccc(/C=C2\Sc3ccccc3N(Cc3ccccc3F)C2=O)cc1 | u | x | u | x | -35

Assay outcomes from PubChem.
